Measured values from PubChem BioAssay (Tox21).
Activity calls are given as the source filed them. Calls come from the whole dose curve; as a rule, active = well fitted curve in the direction sought with a large enough effect in the repeat runs; inconclusive = weak or mixed curves; inactive = flat fitted curve, though single readings scatter.

Test: qHTS assay to test for compound auto fluorescence at 535 nm (green) in HEK293 cells (AID 720680)
Details: green autofluorescence 485/535 nm; series mostly up to 46 µM
Excerpt: U.S. Tox21 Program National Center for Advancing Translational Sciences [NCATS] NIH Chemical Genomics Center [NCGC] U.S. Environmental Protection Agency [EPA] National Institutes of Environmental Health Sciences [NIEHS] National Toxicology Program [NTP] U.S. Food and Drug Administration [FDA] Tox21 Assay Overview: Compound auto fluorescence often interferes with screening of the compound library against various biological targets and signaling pathways. Some of these compounds may have fluorophoric properties. Such properties may interfere with the assay outputs resulting in false positives and/or negatives. To decrease such complications and ensure the compound activities are relevant in terms of biological response, the Tox21 10K compound library was screened for auto fluorescence. From the fluorophores used as reporter signals in our screening assays, the auto fluorescence equivalencies of compounds against three fluorophores have been evaluated: Triamterene, Fluorescein and Rose Bengal sodium for blue, green and red fluorescence, respectively. The fluorescence intensities were measured using Excitation/Emission wavelengths at 405/460nm, 485/535nm and 540/590nm for blue, green and red labels, respectively. This assay includes the green fluorescence data.
Tox21 Assay Protocol Summary: 2,000 HEK293 cells in 5 uL of culture medium containing 10% dialyzed FBS per well were dispensed into black wall/clear bottom 1536-well plates using a Multidrop Combi Dispenser (Thermo Scientific). The assay plates were incubated for 4-5 hr at 37C to allow cell attachment to the well bottom, followed by the transfer of 23 nL compound or DMSO vehicle by a pintool work station (Kalypsys, San Diego, CA). After the assay plates were incubated overnight at 37C and 5% CO2, fluorescence intensities in the assay plates were measured by an Envision (PerkinElmer, Shelton, CT) plate reader using three labels for measuring blue, green and red fluorescence at […] 460, 535 and 590nm respectively.

| SMILES | outcome |
| --- | --- |
| CC[C@@H](O)C(C[C@@H](C)N(C)C)(c1ccccc1)c1ccccc1 | inactive |
| CCC(=O)O[C@](Cc1ccccc1)(c1ccccc1)[C@H](C)CN(C)C | inactive |
| C#C[C@]1(OC(=O)CCCCCC)CC[C@H]2[C@@H]3CCC4=CC(=O)CC[C@@H]4[C@H]3CC[C@@]21C | inactive |
| CN1CCN=C(c2ccccc2)c2cc(Cl)ccc21 | inactive |
| Cc1ccc2c(c1)[C@]13CCCC[C@@H]1[C@H](C2)N(C)CC3 | inactive |
| CN1C2CCC1CC(OC(c1ccccc1)c1ccc(Cl)cc1)C2 (stereo unspecified) | inactive |
| CCC(=O)O[C@H]1[C@@H](N2CCCCC2)C[C@H]2[C@@H]3CC[C@H]4C[C@H](OC(C)=O)[C@@H](N5CCCCC5)C[C@]4(C)[C@H]3CC[C@@]21C | inactive |
| CC(=O)O[C@H]1C[C@H](O[C@H]2[C@@H](O)C[C@H](O[C@H]3[C@@H](O)C[C@H](OC4CC[C@@]5(C)C(CC[C@@H]6[C@@H]5CC[C@]5(C)[C@@H](C7=CC(=O)OC7)[C@@H](O)C[C@]65O)C4)O[C@@H]3C)O[C@@H]2C)O[C@H](C)[C@H]1O[C@@H]1O[C@H](CO)[C@@H](O)[C@H](O)[C@H]1O (stereo partly specified) | inactive |
| Clc1ccc([C@@H]2C[C@H]3CC[C@@H]2N3)cn1 | inactive |
| COc1cc(C[C@H](C)N)c(OC)cc1Br | inactive |
| C[C@]12CC[C@H]3[C@@H](CCC4=CC(=O)CC[C@@]43C)[C@@H]1CC[C@@H]2OC(=O)CCc1ccccc1 | inactive |
